Experimental data reported in PubChem BioAssay.
Unmarked numbers belong to inactive results. The rule behind the calls is not given here.

biological target: Pantothenate synthetase (Mycobacterium tuberculosis (strain ATCC 25618 / H37Rv)) (UniProt P9WIL5); test: Coupled enzyme confirmation of inhibitors against recombinant Mtb PanC (AID 375); conditions: coupled enzyme assay; at 10 µM, hits give high values;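 note: 0% = full reaction with vehicle and 100% = no enzyme background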
Sequence (P9WIL5 whole entry, looked up): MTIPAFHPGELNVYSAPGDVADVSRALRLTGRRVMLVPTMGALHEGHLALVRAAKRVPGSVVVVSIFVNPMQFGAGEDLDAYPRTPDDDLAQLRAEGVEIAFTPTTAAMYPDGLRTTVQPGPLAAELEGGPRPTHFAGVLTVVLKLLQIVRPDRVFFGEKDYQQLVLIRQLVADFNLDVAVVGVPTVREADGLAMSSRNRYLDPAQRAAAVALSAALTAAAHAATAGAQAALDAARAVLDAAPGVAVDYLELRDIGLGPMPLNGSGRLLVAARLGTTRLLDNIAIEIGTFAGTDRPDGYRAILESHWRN

SMILES	inhibition [%]
O=C(O)c1cc(-c2ccccc2Cl)n[nH]1	2
O=C(c1ccc(CSCc2ccccc2F)o1)N1CCN(c2ccc(N3CCOCC3)nn2)CC1	0
CCOC(=O)N1CCC(n2c(=S)[nH]c3cc(OC)c(OC)cc3c2=O)CC1	2
O=C(COc1ccccc1Cl)NCCCN1CCOCC1	0
N#Cc1c(N)n(CCNC(=O)c2cccs2)c2nc3ccccc3nc12	9
O=C(OCc1nnc(-c2ccc(Cl)cc2)o1)c1ccc(=O)n(Cc2ccccc2)n1	0
CCOCCCNC(=O)C(c1ccc(C)cc1)N(Cc1ccc2c(c1)OCO2)C(=O)c1cnccn1 (configuration not stated)	0
O=C(CSc1nnnn1C1CCCC1)NCc1ccc2c(c1)OCO2	0
CCOC(=O)c1c(C)[nH]c(C(=O)COC(=O)C2CC2C)c1C (configuration not stated)	0
COC(=O)CCC(=O)Nc1ccc(OC)cc1	0
COc1ccc(N(CC(=O)Nc2ccccc2SC)S(C)(=O)=O)cc1OC	2
CCOc1ccccc1N1C(=O)CC(Sc2ncccc2C(=O)O)C1=O (configuration not stated)	0
CCOC(=O)NC1(NCc2ccccc2)Oc2ccccc2O1	0
Cc1nc(CCNS(=O)(=O)c2cccs2)cs1	0
Cc1nc2ccc(S(=O)(=O)NCC(=O)N(C)Cc3ccco3)cc2s1	0
COC(=O)C1=C(C)n2nnnc2NC1c1ccc(Cl)cc1 (configuration not stated)	2
C(=N\c1c(-c2ccccc2)nc2n1CCS2)/c1ccccc1	4
